Source: PubChem BioAssay (NCI)
The panel holds about 79,000 compounds, 15% with a hit somewhere; the sample as a whole holds those more often. Cut-off read from the data, not from the text of the source: active = growth inhibition above about 70%; inactive = the rest. Where a SMILES comes first, the peptide text is derived from it. The star is where a group is joined. Boc = CC(C)(C)OC(=O)*; NHNH2 = NN*

Tests used:
[1] = NCI Yeast Anticancer Drug Screen. Data for the rad50 strain (AID 155);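 note: 0% = growth of vehicle-only cultures of the same strain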; conditions: S. cerevisiae rad50 strain growth inhibition; at 50.0 µM; hits give high values
Summary of the method: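 Inhibition values express reduced yeast growth in compound-treated cultures relative to vehicle-treated controls.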

[2] = NCI Yeast Anticancer Drug Screen. Data for the mec2-1 strain (AID 157); conditions: S. cerevisiae mec2-1 strain, at 50.0 µM, hits give high values
Summary of the method: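 Yeast mec2-1 mutant treated with compound. Readout: growth inhibition vs vehicle controls.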

[3] = NCI Yeast Anticancer Drug Screen. Data for the sgs1 mgt1 strain (AID 161);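 note: 0% = growth of cultures given vehicle only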; conditions: S. cerevisiae sgs1 mgt1 strain, at 50.0 µM, hits give high values
Summary of the method: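 Genetically altered yeast, compound exposure, growth inhibition relative to vehicle.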

[4] = NCI Yeast Anticancer Drug Screen. Data for the cln2 rad14 strain (AID 165);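 note: 0% = growth equal to vehicle treated cultures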; conditions: S. cerevisiae cln2 rad14 strain, at 50.0 µM, hits give high values
Summary of the method: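 cln2 rad14 yeast strain; compound exposure; growth inhibition read vs vehicle controls.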

[5] = NCI Yeast Anticancer Drug Screen. Data for the bub3 strain (AID 167); conditions: S. cerevisiae bub3 mutant strain, at 50.0 µM, hits give high values
Summary of the method: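 Steps: expose the mutant yeast strain to compound; grow alongside vehicle-treated cultures; measure growth; express inhibition against the vehicle cultures.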

[6] = NCI Yeast Anticancer Drug Screen. Data for the mlh1 rad18 strain (AID 175); conditions: S. cerevisiae mlh1 rad18 strain growth inhibition; at 50.0 µM; hits give high values
Summary of the method: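 Yeast w/ defined DNA-repair lesions; compound exposure; growth vs vehicle controls → % inhibition.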

Measured: growth inhibition

ClC1CC2CC1C1CCCC21 (stereo not given)
inactive: [1] -2.4% | [2] -3.75% | [3] -16.1% | [4] 7.2% | [5] 4.8% | [6] -7.4%

N#CC(N)(C(=O)C(=O)NCCCNC(=O)C(=O)C(N)(C#N)c1ccc(Cl)cc1)c1ccc(Cl)cc1 (stereo not given)
inactive: [1] -37% | [2] -1.45% | [3] -32.4% | [4] -18.6% | [5] -35.1% | [6] -28.7%

C=C1C(=O)OC2C1C(=O)C/C(C)=C/CCC1(C)OC21 (stereo not given)
inactive: [1] 35.6% | [2] 52% | [3] 63.2% | [4] 34% | [5] 66% | [6] 9.95%

CCN(CC)CCS(=O)(=O)CCS(=O)(=O)CCN(CC)CC
inactive: [1] 18.5% | [2] 10.9% | [3] 25.2% | [4] 25.2% | [5] 4.4% | [6] 14.2%

CCC(C)C(NC(=O)C(Cc1c[nH]c2ccccc12)NC(=O)OC(C)(C)C)C(=O)NN (stereo not drawn) (Boc-Trp-Ile-NHNH2; configuration not given here)
inactive: [1] 24.8% | [2] 3.7% | [3] 8.5% | [4] 15.4% | [5] -4.35% | [6] 15.6%

O=S(=O)(Cc1ccccc1)c1ncc(Cl)cn1
inactive: [1] 8.9% | [2] 6.65% | [3] 13.2% | [4] -5.55% | [5] 16.9% | [6] 16.4%

O=c1cc(-c2ccccc2)oc2c1ccc1c(O)cccc12
inactive: [1] 11.1% | [2] -2.5% | [3] -6.9% | [4] 21.5% | [5] 31.9% | [6] 8.95%

O=C(NC12OC3CC(CC(C3)O1)O2)NC12OC3CC(CC(C3)O1)O2
inactive: [1] 3.6% | [2] 0.35% | [3] 14.2% | [4] -3.85% | [5] -30.3% | [6] 2.2%

Cc1ccc2ccc(-c3cc4ccccc4s3)nc2c1
inactive: [1] -12.2% | [2] -9.75% | [3] -1.5% | [4] -81.8% | [5] -9.5% | [6] -6.1%

CCOC(=O)C1=NNCC1c1cccc(Cl)c1 (stereo not given)
inactive: [1] 12.5% | [2] -7.5% | [3] -3.7% | [4] -37.9% | [5] -13.2% | [6] -6.5%

[Fe+2].[NH-]C(Cc1ccc(O)cc1)C(=O)O.[NH-]C(Cc1ccc(O)cc1)C(=O)O (stereo not given)
inactive: [1] 15.1% | [2] 8.25% | [3] 24.1% | [4] 23.4% | [5] -2.4% | [6] 30.1%

O=C(Nc1cccc(C(F)(F)F)c1)c1ccco1
inactive: [1] 34.5% | [2] 9.75% | [3] 28.7% | [4] 3.55% | [5] 11.1% | [6] 17%

C=CCN(N=O)C(=O)N(CCC)CCCC(NC(C)=O)C(=O)NCc1ccccc1 (stereo not given)
inactive: [1] -3.2% | [2] -27.2% | [3] -14.4% | [4] 22.6% | [5] 2.9% | [6] -14.2%

COC(=O)C(=O)c1c2ccccc2n2ccc3c4ccccc4[nH]c3c12
inactive: [1] 25.9% | [2] 8.9% | [3] -5.75% | [4] 10.1% | [5] 9.6% | [6] 10.5%

C(=Nc1ccccc1-c1ccccc1N=Cc1ccccc1)c1ccccc1
inactive: [1] 7.6% | [2] 7.3% | [3] -1.25% | [4] 7.2% | [5] -7.75% | [6] -17.9%

CCOC(=O)NC(C)=O
inactive: [1] -10.4% | [2] -27.9% | [3] 14.1% | [4] -16.3% | [5] -19.3% | [6] -20.8%

Cn1c(=O)[nH]c2c(-c3ccccc3)n[nH]c2c1=O
inactive: [1] 11.3% | [2] -1.65% | [3] 3.5% | [4] -45.5% | [5] 1.4% | [6] 4.3%

c1cc2c3c(cccc3c1)-c1nc3c(ccc4ccccc43)nc1-2
inactive: [1] -0.15% | [2] 22.8% | [3] 19.6% | [4] 11.6% | [5] 10.4% | [6] 12.3%

NS(=O)(=O)c1cc(Br)ccc1Br
inactive: [1] 8.2% | [2] 12.9% | [3] -0.35% | [4] 39.6% | [5] 17.6% | [6] -7.65%

C=C(C)CNC(=S)N(N)c1ccc(OC)cc1
inactive: [1] 39.5% | [2] 9.75% | [3] 16.6% | [4] -2.2% | [5] 12.4% | [6] 36.1%
